RORg inh – qHTS for inhibitors of ROR gamma transcriptional activity | Drosophila S2 Gal4-RORgamma UAS-luciferase reporter, 20 h | 310,000 compounds, 5.4% hits | AID 2551, 2010 | Potency, µM (titrated, usually from 53.6 µM), actives largely listed as inhibitors | Nuclear receptor ROR-gamma (Mus musculus), P51450; note: nearly all actives have a fitted effect of over 60% in size
Target sequence (P51450 whole entry, looked up, the tested form may be a part): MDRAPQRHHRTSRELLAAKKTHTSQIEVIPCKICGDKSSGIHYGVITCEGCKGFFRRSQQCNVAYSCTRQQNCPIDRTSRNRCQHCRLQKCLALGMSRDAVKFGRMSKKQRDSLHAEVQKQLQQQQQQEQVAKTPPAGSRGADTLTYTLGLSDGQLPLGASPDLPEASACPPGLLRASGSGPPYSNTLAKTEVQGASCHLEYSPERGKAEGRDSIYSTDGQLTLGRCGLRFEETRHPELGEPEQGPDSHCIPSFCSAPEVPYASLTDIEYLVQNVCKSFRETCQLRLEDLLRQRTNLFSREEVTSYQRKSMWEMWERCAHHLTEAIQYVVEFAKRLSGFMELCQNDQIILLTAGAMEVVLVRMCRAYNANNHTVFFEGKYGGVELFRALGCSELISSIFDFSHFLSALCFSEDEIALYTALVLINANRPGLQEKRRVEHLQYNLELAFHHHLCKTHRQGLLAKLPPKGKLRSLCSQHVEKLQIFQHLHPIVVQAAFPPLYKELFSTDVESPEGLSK
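Read-out: Photinus luciferase luminescence; inhibitors lower reporter signal. Insect Schneider cells with Gal4-ROR gamma fusion under metallothionein promoter, UAS reporter; 700 uM final copper sulfate induction, 20 hr, ambient temperature.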
SW480 rerep – A quantitative high throughput screen for small molecules that induce DNA re-replication in SW480 colon adenocarcinoma cells. 340,000 compounds, 1.8% hits. AID 624297, 2012. Potency, µM (top dose mostly 46.1 µM), hits mostly activators. SW480 DNA re-replication, Hoechst DNA content imaging, 48 h; note: nearly all actives have a fitted effect of over 55% in size
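First, 250 cells per well were seeded. Next, compound or vehicle (23 nL) was pinned in, plates sat 48 hr at 37 C. Finally Hoechst was added for 40 min before fluorescence scanning.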
Giardia kill – Small Molecules that selectively kill Giardia lamblia: qHTS; Giardia lamblia trophozoite viability; activity change, % at 7.66 µM, hits read low; 340,000 compounds, 0.15% hits; in the data active = activity change below about -80%; inconclusive = between about -30% and that limit;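 note: parasites exposed to compound for two days anaerobically before the ATP read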
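Each well holds 100 Giardia trophozoites and compound. After two days (48 hrs) at 37 deg C in anaerobic conditions, ATP is quantified by luminescence.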
Gal4-VP16 FLuc – VP16 counterscreen qHTS for inhibitors of ROR gamma transcriptional activity; Drosophila S2 Gal4-VP16 UAS-luciferase, luminescence, 20 h; 310,000 compounds, 3.5% hits; Potency, µM (titrated, usually from 53.6 µM), actives largely listed as inhibitors;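 note: Gal4-VP16 expression switched on by copper sulfate through the metallothionein promoter; nearly all actives have a fitted effect of over 50% in size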
MCF10A rerep – A quantitative high throughput screen for small molecules that induce DNA re-replication in MCF 10a normal breast cells; MCF 10A DNA re-replication, Hoechst nuclear intensity, 48 h; Potency, µM (highest dose often 46.1 µM), usual class: activators; 350,000 compounds, 2.9% hits; AID 624296, 2012; note: nearly all actives have a fitted effect of over 50% in size
BCR signal inh – qHTS Assay to Find Inhibitors of Chronic Active B-Cell Receptor Signaling; ABC-DLBCL IkBa-CBG/CBR reporter, luminescence ratio, 4 h; Potency, µM (series often up to 46.1 µM), most hits filed as inhibitors; 340,000 compounds, 0.05% hits; AID 493014, 2011; active = well fitted inhibition curve with a large enough effect in the signal ratio, with a control signal flat, not every such curve was filed as active; inconclusive = small, poorly fitted or top-dose-only effect, or effect the other way, or a change in a side signal; the % refers to the signal ratio
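TMD8 human ABC-DLBCL cells with doxycycline-inducible IκBα–green luciferase fusion and unfused red luciferase, in 0.5% FBS medium; compounds up to 46 uM, 4 h at 37C. Green/red luminescence ratio, filter-overlap corrected, fitted to concentration-response curves.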
Of the large screens only hits and unclear results are named; the others gave an inactive call. Most compounds without a hit are left out; they make up all but 8.3% or so of the library. Unless noted, calls come from the whole dose curve; as a rule, active = well fitted curve in the direction sought with a large enough effect; inconclusive = small, poorly fitted or top-dose-only effect, or another doubt; inactive = no such curve, though single readings can be large; an effect the other way counts as inactive or inconclusive.

COc1ccc(NC(=O)CN2CCN(c3nc(-c4ccc(F)cc4)cs3)CC2)c(OC)c1	BCR signal inh inconclusive
CN(C)CCNC(=S)Nc1ccc(Cl)cc1	none
O=C(CN1c2ccccc2Sc2ccccc21)NNC(=O)Nc1cccc(Cl)c1	SW480 rerep inconclusive, MCF10A rerep 23µM, BCR signal inh inconclusive
CCn1c(=N)c(C(=O)NC)cc2c(=O)n3cccc(C)c3nc21	SW480 rerep 13µM, MCF10A rerep inconclusive
CC(C)CCN1C(=O)c2ccc(C(=O)Nc3ccc(Br)cc3C(=O)O)cc2C1=O	MCF10A rerep inconclusive
CC(C)=CCc1c(O)ccc(C(=O)Cc2ccccc2)c1O	MCF10A rerep 20.6µM, BCR signal inh inconclusive
NC(=S)N/N=C/c1cccc(/C=N/NC(N)=S)c1	none
O=C1CCCC2=C1C(c1ccccc1)C1C(=O)c3ccccc3C1=N2 (stereo not drawn)	RORg inh inconclusive, Gal4-VP16 FLuc inconclusive, BCR signal inh inconclusive
CCCN(CC1CC1)C(=S)Nc1ccc(Oc2ccccc2)cc1	RORg inh 13µM, Gal4-VP16 FLuc 8.9µM, MCF10A rerep inconclusive
Cc1ccc(S(=O)(=O)CC(=O)Nc2nc3c(C)cc(C)cc3s2)cc1	none (no result: RORg inh, SW480 rerep, Giardia kill, Gal4-VP16 FLuc, MCF10A rerep)
COC(=O)c1cc(C(=O)Nn2cnnc2)cc([N+](=O)[O-])c1	none
CC(C)CC(C)c1cc(N)nc2nc3ccccc3n12 (stereo not drawn)	RORg inh 16µM, MCF10A rerep inconclusive, BCR signal inh inconclusive
Cc1cc(C)c2cc(C#N)c(N3CCCN(S(=O)(=O)c4ccccc4)CC3)nc2c1	none (no result: RORg inh, Gal4-VP16 FLuc, BCR signal inh)
COc1ccccc1NC(=O)c1nc(S(=O)(=O)Cc2ccccc2)ncc1Cl	RORg inh 7.08µM, SW480 rerep inconclusive, Gal4-VP16 FLuc 5.01µM, MCF10A rerep inconclusive, BCR signal inh inconclusive
CCc1n[nH]c(=S)n1/N=C/c1cccc2ccccc12	RORg inh 7.1µM, Gal4-VP16 FLuc 7.9µM, MCF10A rerep inconclusive, BCR signal inh inconclusive
COc1cc(/C=N/O)cc(Br)c1OC	none
O=C(Cc1ccccc1)NCc1cccnc1	none
S=c1[nH]nc(-c2ccncc2)n1/N=C/c1cccc2ccccc12	BCR signal inh inconclusive (no result: SW480 rerep, Giardia kill, MCF10A rerep)
CSc1ccccc1NC(=O)CN1c2ccccc2CC1C (stereo not drawn)	SW480 rerep 8.2µM, MCF10A rerep inconclusive
C=C1CC2C(CCC3(C)C2CCC3(O)C(C)=O)C2(C)CCC(=O)C=C12 (stereo not drawn)	MCF10A rerep 23µM
Cc1ccccc1C(=O)N1CCc2ccccc2C1	MCF10A rerep 16µM
CN1CCN(CCOC2Cc3ccccc3Sc3ccc(Cl)cc32)CC1 (stereo not drawn)	MCF10A rerep 23.1µM, BCR signal inh inconclusive
CCN(CC)c1ccc(/C=N/NC(=S)NCc2ccccc2)c(O)c1	RORg inh 8.9µM, SW480 rerep 16µM, Gal4-VP16 FLuc 7.1µM, MCF10A rerep 16µM
Cc1cc(NC(=O)C2CCN(S(=O)(=O)c3c(C)noc3C)CC2)ccc1Br	SW480 rerep inconclusive, Gal4-VP16 FLuc inconclusive, MCF10A rerep 20.6µM
Cc1ccsc1/C=N/NC(=O)c1nnn(-c2nonc2N)c1CN(C)c1ccccc1	RORg inh 3.98µM, Giardia kill inconclusive, Gal4-VP16 FLuc 3.16µM, BCR signal inh inconclusive
O=C(c1cccs1)N1CCN(C(=O)C(c2ccccc2)c2ccccc2)CC1	none
Cc1nn(-c2ccccn2)c2c1-c1nc(N)ncc1CC2	none
